Active and inactive are the calls of the source. The call rests on the fitted dose curve; in most records, active means well fitted curve in the direction sought with a large enough effect in the repeat runs; inconclusive means weak or mixed curves; inactive means flat fitted curve, though single readings scatter.
Assay: qHTS assay to test for compound auto fluorescence at 460 nm (blue) in HepG2 cell free culture (AID 720685)
Conditions: Cell-free culture medium, blue autofluorescence 405/460 nm; series mostly up to 91.3 µM
Description: U.S. Tox21 Program National Center for Advancing Translational Sciences [NCATS] NIH Chemical Genomics Center [NCGC] U.S. Environmental Protection Agency [EPA] National Institutes of Environmental Health Sciences [NIEHS] National Toxicology Program [NTP] U.S. Food and Drug Administration [FDA] Tox21 Assay Overview: Compound auto fluorescence often interferes with screening of the compound library against various biological targets and signaling pathways. Some of these compounds may have fluorophoric properties. Such properties may interfere with the assay outputs resulting in false positives and/or negatives. To decrease such complications and ensure the compound activities are relevant in terms of biological response, the Tox21 10K compound library was screened for auto fluorescence. From the fluorophores used as reporter signals in our screening assays, the auto fluorescence equivalencies of compounds against three fluorophores have been evaluated: Triamterene, Fluorescein and Rose Bengal sodium for blue, green and red fluorescence, respectively. The fluorescence intensities were measured using Excitation/Emission wavelengths at 405/460nm, 485/535nm and 540/590nm for blue, green and red labels, respectively. This assay includes the blue fluorescence data.
Tox21 Assay Protocol Summary: 5 uL of culture medium (MEM containing 10% FBS) per well was dispensed into black wall/clear bottom 1536-well plates using a Multidrop Combi Dispenser (ThermoFisher Scientific, Waltham, MA). After 23 nL compound or DMSO vehicle was transferred into assay plate by a pintool work station (Kalypsys, San Diego, CA), fluorescence intensities in the assay plates were measured by an Envision (PerkinElmer, Shelton, CT) plate reader using three labels for measuring blue, green and red fluorescence at […] 460, 535 and 590nm respectively.

Row | SMILES | outcome
1 | COC(=O)C1=C(C)NC(C)=C(C(=O)OCCN(C)Cc2ccccc2)C1c1cccc([N+](=O)[O-])c1 (stereo not given) | inactive
2 | O=[N+]([O-])c1ccc2c(c1)Cc1ccccc1-2 | inactive
3 | C#C[C@]1(O)CC[C@H]2[C@@H]3CCC4=Cc5oncc5C[C@]4(C)[C@H]3CC[C@@]21C | inactive
4 | CCCCC(CC)COC(=O)c1ccc(N(C)C)cc1 (stereo not given) | inactive
5 | O=C(COc1ccc(Cl)cc1)N1CCN(Cc2ccc3c(c2)OCO3)CC1 | inactive
6 | Cc1ccc2c(n1)Oc1ccc(C(C)C(=O)OCC(=O)N(C)C)cc1C2 (stereo not given) | inactive
7 | C[C@]12CC[C@H]3[C@@H](CCC4=CC(=O)CC[C@@]43C)[C@@H]1CC[C@@H]2C(=O)CO | inactive
8 | c1ccc(Nc2ccccc2)cc1 | inactive
9 | COC(=O)c1ccccc1 | inactive
10 | Cc1[nH]c(=O)c(C#N)cc1-c1ccncc1 | inactive
11 | Cc1cc2nc3c(=O)[nH]c(=O)nc-3n(C[C@H](O)[C@H](O)[C@H](O)CO)c2cc1C | inactive
12 | c1ccc2cc(Nc3ccc(Nc4ccc5ccccc5c4)cc3)ccc2c1 | inactive
13 | c1ccc2sc(SSN3CCOCC3)nc2c1 | inactive
14 | CC(C(=O)O)c1cccc(C(=O)c2ccccc2)c1 (stereo not given) | inactive
15 | O=C=Nc1ccc(Cc2ccc(N=C=O)cc2)cc1 | inactive
16 | CC(=O)c1ccccn1 | inactive
17 | Brc1cc(Oc2cc(Br)c(Br)c(Br)c2Br)c(Br)c(Br)c1Br | inactive
18 | CC(C)(C)NC(=O)[C@H]1CC[C@H]2[C@@H]3CC[C@H]4NC(=O)C=C[C@]4(C)[C@H]3CC[C@]12C | inactive
19 | NNc1ccc(C(=O)O)cc1 | inactive
20 | CCCc1c(OCCCCc2nn[nH]n2)ccc(C(C)=O)c1O | inactive

Row | SMILES | outcome
21 | S=C(NC1CCCCC1)NC1CCCCC1 | inactive
22 | C[C@]12CCC(=O)C=C1CC[C@@H]1[C@@H]2C(=O)C[C@@]2(C)[C@H]1CC[C@]2(O)C(=O)CO | inactive
23 | CCCCCCCCCCCO | inactive
24 | Nc1ccccc1N | inactive
25 | O=CCc1ccccc1 | inactive
26 | CCOC(=O)C(C#N)=C(c1ccccc1)c1ccccc1 | inactive
27 | CCCCOCCOCCOCCO | inactive
28 | CC(=O)Oc1ccccc1C(=O)Nc1ncc([N+](=O)[O-])s1 | inactive
29 | CN(C)C(=N)N=C(N)N | inactive
30 | c1cc(-c2ccncc2)ccn1 | inactive
31 | CC1=CCC(C(C)(C)O)CC1 (stereo not given) | inactive
32 | Oc1ccc(O)cc1 | inactive
33 | COc1cc([C@@H]2c3cc4c(cc3[C@H](O)[C@H]3COC(=O)[C@H]23)OCO4)cc(OC)c1OC | inactive
34 | CCC(C)c1ccccc1O (stereo not given) | inactive
35 | c1ccc2c(c1)c1cccc3ccc4cccc2c4c31 | inactive
36 | C=C(C)C1CC=C(C)CC1 (stereo not given) | inactive
37 | Cc1cccc(C(=O)O)c1 | inactive
38 | COc1cccc2c1C(=O)c1c(O)c3c(c(O)c1C2=O)C[C@@](O)(C(=O)CO)C[C@@H]3O[C@H]1C[C@H](N)[C@H](O)[C@H](C)O1 | inactive
39 | CCCCC(CC)COCC1CO1 (stereo not given) | inactive
40 | O=C(c1ccccc1)c1ccc(O)cc1O | inactive

Source: PubChem BioAssay (Tox21)
